Inconclusive results are not listed. A number with no mark means an inactive call. Activity calls are given as the source filed them. Calls come from the whole dose curve; as a rule, active = well fitted activation curve with a large enough effect; inconclusive = small, poorly fitted or top-dose-only effect; inactive = no such curve, though single readings can be large or run the other way.
assay: qHTS Assay for Identifying a Potential Treatment of Ataxia-Telangiectasia: Secondary assay (no NCS) hit validation; conditions: A-T patient fibroblasts, AlphaLISA, no DNA damage added, 90 min; series mostly up to 76.9 µM; activation: at the top concentration;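 note: phosphorylated KAP1 signal as a proxy for ATM-like kinase activity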; for activation: 0% is about no effect
Source text: NIH Chemical Genomics Center [NCGC]
NIH Molecular Libraries Probe Centers Network [MLPCN]
Assay Submitter (PI): Wei Zheng and Yosef Shiloh
Ataxia-telangiectasia (A-T) is a devastating and progressive disease for which, there is no cure. Although A-T is a multisystem disease, it is stereotyped characterized by its neurological symptoms such as truncal ataxia, due to cerebellar cortical degeneration of the Purkinje and granule cells. Other symptoms of A-T are telangiectasias (dilated blood vessels), primary immunodeficiency, marked sensitivity to ionizing radiation (IR), chromosomal instability and predisposition to cancer.
The underlying genetic cause of A-T is null mutations in the ATM (A-T mutated) gene. ATM is a nuclear serine/threonine kinase that functions as a master regulator of the cellular responses to double strand breaks (DSBs) in the DNA. Upon activation by DSBs, ATM phosphorylates a plethora of downstream targets, including KAP-1 on […]. KAP-1 phosphorylation occurs shortly in response to DSBs and mediates global chromatin relaxation, which facilitates DSB repair. To screen for small molecules that will compensate for the loss of ATM in cells derived from A-T patients, we monitored KAP-1 phosphorylation as a readout for ATM-like activity using an AlphaLISA assay. This secondary assay omits NCS, which creates double-stranded DNA breaks.
Step,Parameter,Value,Description
1. Cell Plating, 3 ul, 500 cells/well in OPTI-MEM, 1% FBS, 1% Pen/Strep
3. Library compounds, 23 nl, 76.7 - 0.61uM dilution series final concentration
4. Incubation, 60 min, 37C, 5% CO2, 95% humidity
6. Incubation, 30 min, 37C, 5% CO2, 95% humidity
7. Reagent, 1 ul, Premixed detection reagents and lysis buffer
8. Reagent, 1 ul, 0.6% Antifoam A
9. Incubation, 6 hr, 25C, 95% humidity
10. Readout, EnVision, EnVision plate reader. AlphaScreen 1536-well protocol
Cells were plated using medium-binding white solid-bottom tissue culture treated Kalypsys plates. Multidrop dispense of 3 uL of F2112 (hTERT immortalized A-T patient fibroblast cells). Detection reagent and lysis buffer was 3.75nM Rab-a-pKAP1 antibody bound to 75 ng/ul AlphaScreen SA donor bead, 3.75 nM Biot-M-a-KAP1 antibody bound to AlphaLISA protein A acceptor bead, 0.5x protease inhibitor cocktail and 0.25x PerkinElmer lysis buffer. EnVision protocol for 1536-well AlphaScreen read (30ms excitation, 100ms read), about 10 min/plate.
Potency is the fitted concentration of half-maximal effect.

Compared with `CCN(CC)S(=O)(=O)c1ccc(Cl)c(NC(=O)CCCCl)c1`, `CC(C)CNS(=O)(=O)c1cc(C(=O)O)c(Cl)cc1Cl` is higher in “activation” value: -1.74% for the first, 10.4% for the second.

Going from `Cc1ccc(NC(=O)Nc2cccnc2)cc1NC(=O)Nc1cccnc1` to `COC(=O)c1ccncc1C(=O)Nc1ccc(Oc2ncc(C(F)(F)F)cc2Cl)cc1`, the “activation” value falls from -0.87% to -5.38%.

Going from `O=C(Nc1ccc([N+](=O)[O-])cc1)c1cc2ccccc2nc1Cl` to `COc1ccc2nc(C)cc(Nc3ccc(C(=O)O)cc3)c2c1`, the “activation” value rises from 14% to 21.5%.

Going from `COc1cc(CCC(=O)OCC(=O)N2CCc3ccccc32)cc(OC)c1OC` to `COC(=O)CCc1c(C)c(C(=O)c2cc(OC)c(OC)c(OC)c2)c2ccccn12`, the “activation” value rises from -4.35% to 9.68%.

Compared with `CN(C)S(=O)(=O)c1cccc(C(=O)N=C2N=C3C=CC(Cl)=CN3Cc3ccccc32)c1`, `COCCCNC(=O)c1c[nH]c2ccc(S(=O)(=O)N(C)c3ccccc3C)cc2c1=O` is lower in “activation” value: -3.39% for the first, -5.93% for the second.

First: COc1ccc(NS(=O)(=O)c2ccc(N3CC(O)=C(c4ccccc4)C3=N)cc2)cc1
Second: COc1ccccc1NC(=O)C1CCCN(S(=O)(=O)c2ccc(-n3cnnn3)cc2)C1 (stereo not given)
The “activation” value of the first is lower: -5.38% for the first, -4.35% for the second.

Compared with `O=c1c2cc(Br)ccc2nc(-c2ccccc2)n1O`, `O=C(O)c1ccc(-c2nc3ccccc3s2)o1` is higher in “activation” value: 1.08% for the first, 12.2% for the second.

First: CCN(CC)c1ccc2c(Cl)c(Br)c(=O)oc2c1
Second: CNC(=O)/C=C/c1cc(C(=O)c2ccc(Cl)cc2Cl)cn1C
The “activation” value of the first is higher: 24.3% for the first, 4.3% for the second.

First: Cc1ccc(C2(C)NC(=O)N(CC(=O)Nc3ccccc3N3CCCC3)C2=O)cc1 (stereo not given)
Second: c1ccc2c(c1)nc(Nc1ccc(N3CCCCC3)cc1)c1nncn12
The “activation” value of the first is lower: -5.38% for the first, 7.63% for the second.

Going from `CCOc1cccc(-c2nnc(SCC(=O)Nc3cc(C)ccc3OC)n2N)c1` to `CCOC(=O)c1[nH]c(COC(=O)c2ccccc2NC(=O)c2ccco2)c(C(=O)OCC)c1C`, the “activation” value falls from 8.6% to -1.08%.

Going from `CC(C)(CO)NC(=O)c1ccc2c(c1)C(=O)c1ccccc1-2` to `CC(C)(C)NC(=O)c1cccc2c1-c1ccccc1C2=O`, the “activation” value falls from 0% to -6.45%.

First: COC(=O)Cn1ccc2cc(S(=O)(=O)N3CCCCC3)ccc21
Second: CCOC(=O)N1CCC(NC(=O)C2CCN(S(=O)(=O)c3cccc4cccnc34)CC2)CC1
The “activation” value of the first is lower: 0% for the first, 12.9% for the second.

First: Cc1nn(C)c(Cl)c1CN1CCN(C2CCCC2)C(CCO)C1 (stereo not given)
Second: Cc1ccc(-c2noc(CCC(=O)NC3CCN(Cc4ccccc4)CC3)n2)cc1
The “activation” value of the first is lower: -1.74% for the first, 4.3% for the second.

Compared with `C=CCN1C(=O)/C(=C/C(=O)OC)S/C1=N\NC(=O)c1ccccc1`, `CCC(C)NC(=O)c1cn(CCOC)c(=O)c2c1c1ccccc1n2C` (stereo not given) is lower in “activation” value: 3.39% for the first, 2.54% for the second.

First: CC(=O)c1ccc([N+](=O)[O-])c(CS(=O)(=O)c2ccc(Cl)cc2)c1
Second: O=C(N/N=C/c1ccncc1)c1ccc(COc2cccc3cccnc23)cc1
The “activation” value of the first is lower: 0% for the first, 9.57% for the second.

Compared with `O=C(NCc1ccccc1)c1cccnc1Sc1ccccc1`, `Cc1nn(-c2ccccc2)c2nc(C(Cl)(Cl)Cl)[nH]c(=O)c12` is lower in “activation” value: 0.87% for the first, -15.1% for the second.

Going from `CNC(=S)N(CCO)Cc1cc2cc3c(cc2[nH]c1=O)OCCO3` to `CCc1ccc(NC(=O)N[C@H](C(=O)O)C(C)CC)cc1` (stereo not given in full), the “activation” value rises from -8.47% to -2.54%.

With `CSc1nc2ccccc2nc1N(C)S(=O)(=O)c1ccc(C)cc1` the Potency was 36.8 µM (active).
With `COc1ccccc1Nc1nc(NCCCN(C)C)nc(N)c1[N+](=O)[O-]` the Potency was 2.6 µM (active).
In the case of `CNC(=O)c1ccc(-c2cc3onc(-c4ccccc4)c3c(=O)n2C)cc1`, the Potency is reported as 18.4 µM (active).
With `CC(C)OP(=O)(OC(C)C)C(O)c1ccc(N(C)C)cc1` (stereo not given) the Potency was 9.23 µM (active).
For `Cc1oc2c(c(C)cc3oc(=O)c(CC(=O)NCC(=O)NCC(=O)O)c(C)c32)c1C`, the Potency was 3.28 µM (active).
For `CCN(c1ccccc1)S(=O)(=O)c1ccc(Cl)c(C(=O)N(CC2CCCO2)C2CCS(=O)(=O)C2)c1` (stereo not given), the Potency was 14.6 µM (active).
